IL-1B inflam inh: blocks inflammasome-driven IL-1 beta release; activity change, % at 57.5 µM; THP-1 LPS/ATP IL-1B secretion, AlphaLISA, 16 h; hits give low values; AID 743279; actives 4.7% (n = 360,000); in the data active means activity change below about -50%; inconclusive means mostly about -30% to -49%
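THP-1 cells pretreated 1 hr with compounds (up to 57.5 uM final), then stimulated with LPS (250 ng/mL final) plus ATP (1.25 mM final); secreted IL-1B measured by AlphaLISA after 16 hr, decreased signal indicating inhibition.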
CtBP-E1A inh: blocks the CtBP interaction with E1A; AlphaScreen GST-E1A/His-CtBP binding, 1536-well; hits give low values; activity change, % (no concentration beside the values); actives 0.49% (n = 340,000); in the data active means activity change below about -65%; inconclusive means mostly about -30% to -63%
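AlphaScreen with 125 nM GST-E1A and 125 nM His-CtBP (5X stocks) in Tris pH 8.0, 300 mM NaCl, BSA, Tween 20, TCEP. Compounds preincubated 2 h at 37 deg C, then glutathione donor/nickel acceptor beads added for 1 h at 37 deg C in dark.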
TDP1 cell noCPT: qHTS for Inhibitors of human tyrosyl-DNA phosphodiesterase 1 (TDP1): qHTS in cells in absence of CPT. Potency, µM (titrated, usually from 46.2 µM), hits mostly inhibitors. AID 686978, 2013. DT40 Tdp1-/- hTDP1 cells, no CPT, ATP luminescence, 48 h. actives 15% (n = 420,000); further: nearly all actives have a fitted effect of over 55% in size
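Compound effects on proliferation are scored in DT40 Tdp1-/-;hTDP1 cells in the absence of CPT. ATP levels (CellTiter-Glo luminescence) are recorded after a ≥48 hr, 37 °C incubation.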
TDP1 block: TDP1 (human) enzyme inhibition; Q9NUW8; recombinant TDP1, AlphaScreen DNA substrate cleavage; Potency, µM (titrated, usually from 130 µM), hits mostly inhibitors; actives 0.28% (n = 350,000); AID 485290; further: nearly all actives have a fitted effect of over 40% in size
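E. coli-derived human Tdp1, 1 nM final. Cpd preinc 15 min RT; substrate 15 nM final, 5 min RT; AS bead mix 10 ug/ml final, 10 min RT. Signal loss = tyrosine-FITC cleavage. No-enzyme wells = max signal.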
Six1-Eya2 inh: Six1/Eya2 interaction inhibition | activity change, % (no concentration beside the values) | Q15475+O00167 | AID 651725 | actives 0.56% (n = 360,000) | AlphaScreen GST-Six1/His-Eya2 binding, biochemical; hits give low values; in the data active means activity change below about -65%; inconclusive means mostly about -30% to -63%
Target sequence (O00167 whole entry, looked up): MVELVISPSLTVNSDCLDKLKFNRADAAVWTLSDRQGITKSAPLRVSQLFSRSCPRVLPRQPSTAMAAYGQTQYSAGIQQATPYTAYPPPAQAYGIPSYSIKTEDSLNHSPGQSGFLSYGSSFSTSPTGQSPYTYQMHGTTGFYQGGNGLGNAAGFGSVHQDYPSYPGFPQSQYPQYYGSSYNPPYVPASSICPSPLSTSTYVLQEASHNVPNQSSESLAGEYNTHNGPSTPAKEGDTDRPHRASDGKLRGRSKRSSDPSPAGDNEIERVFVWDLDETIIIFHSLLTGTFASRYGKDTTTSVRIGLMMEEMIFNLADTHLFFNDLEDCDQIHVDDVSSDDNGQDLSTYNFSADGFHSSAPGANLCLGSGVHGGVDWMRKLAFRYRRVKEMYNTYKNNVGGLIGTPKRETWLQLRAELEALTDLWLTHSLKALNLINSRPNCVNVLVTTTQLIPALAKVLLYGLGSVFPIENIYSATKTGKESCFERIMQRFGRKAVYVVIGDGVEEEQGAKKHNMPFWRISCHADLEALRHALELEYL
Target sequence (Q15475 whole entry, looked up): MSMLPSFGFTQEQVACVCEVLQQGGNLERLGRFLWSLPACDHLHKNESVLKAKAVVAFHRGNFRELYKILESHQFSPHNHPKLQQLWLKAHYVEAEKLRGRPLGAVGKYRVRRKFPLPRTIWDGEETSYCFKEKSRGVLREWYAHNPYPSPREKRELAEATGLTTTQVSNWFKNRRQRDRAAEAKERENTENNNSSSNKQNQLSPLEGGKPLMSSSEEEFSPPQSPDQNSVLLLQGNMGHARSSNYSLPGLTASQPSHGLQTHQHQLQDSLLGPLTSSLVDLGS
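AlphaScreen luminescence read after one hour at 37 °C in darkness. Pin-transferred compounds met GST-Six1 and His-Eya2 protein (5X stock 250 nM/500 nM) plus glutathione donor and Ni-chelate acceptor beads (5X, 50 ug/mL).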
TDP1 cell CPT: DT40-hTDP1 cell growth loss with CPT | chicken DT40 Tdp1-/-;hTDP1 cells + 20 nM CPT, ATP luminescence, 48 h | Potency, µM (top dose mostly 46.2 µM), usual class: inhibitors | actives 12% (n = 420,000) | AID 686979; further: nearly all actives have a fitted effect of over 55% in size
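Chicken DT40 Tdp1-/- cells stably complemented with human TDP1 were seeded at 400 cells/well in medium containing 20 nM camptothecin, exposed to pin-transferred compounds, and grown at 37 °C for at least 48 hr. Viability was read as ATP luminescence.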
A number is an active result; - = inactive; ? = inconclusive; . = not tested or not shown; ! = a repeat was not active; [ ] = dose if it differs, or a comment. The list is not random: actives were taken first. Their share in the collection is about 18%. Unless noted, the call rests on the fitted dose curve; in most records, active means well fitted curve in the direction sought with a large enough effect; inconclusive means small, poorly fitted or top-dose-only effect, or another doubt; inactive means no such curve, though single readings can be large; an effect the other way counts as inactive or inconclusive.

SMILES	IL-1B inflam inh	CtBP-E1A inh	TDP1 cell noCPT	TDP1 block	Six1-Eya2 inh	TDP1 cell CPT
Cc1csc(SCC(=O)N2CCOc3ccc(C(O)C4CCCCC4)cc3C2)n1 (configuration not stated)	.	.	21µM	.	.	?
COP(=O)(OC)c1nc(-c2ccccc2)oc1N1CCOCC1	-	-	-	-	-	-
O=S1(=O)c2c(Oc3cccc4ccccc34)cccc2OC(COCc2ccccc2)CN1C1CCCC1 (configuration not stated)	-	-	6.51µM	.	-	6.51µM
COc1ccc(OCC(=O)Nc2nonc2NC(=O)COc2ccc(OC)cc2)cc1	-	-	-	-	-	-
COc1ccccc1Nc1nnc(SCC(=O)Nc2nc(-c3ccc(F)cc3)cs2)s1	-	.	13µM	-	-	15µM
CCC(C)NC(=O)c1ccc2c(c1)N(Cc1ccccc1)C(=O)CS2 (configuration not stated)	-	-	?	-	-	?
CC(C)C[C@H](NC(=O)c1[nH]cnc1C(=O)N[C@@H](Cc1ccccc1)C(=O)OC(C)(C)C)C(=O)OC(C)(C)C	-50	-	?	-	-	16µM
O=C(O)c1ccc2c(c1)C(=O)N([C@H](Cc1ccccc1)C(=O)O)C2=O	.	.	.	-	.	.
Cc1cc(=O)oc2c(C)c(OCC(=O)N3CCN(c4ccc(F)cc4)CC3)ccc12	-	-	23µM	-	-	23µM
C1=C[C@@H]2CCN(Cc3ccccc3)Cc3cccc(c32)C1	-	-	?	-	-	-
O=C(CC1NC(=O)NC1=O)Nc1ccccc1 (configuration not stated)	-	-	-	-	-	-
CN(CC(=O)Nc1ccccc1Oc1ccccc1)Cc1ccccc1F	-	-	?	-	-	?
CCc1nnc(NS(=O)(=O)c2ccccc2)s1	-	-	-	.	-	-
CC(=O)N1CCOc2cc(S(=O)(=O)NCc3ccccc3Cl)c(Cl)cc21	.	.	-	6.3µM	.	?
O=C(NCC1CCCCC1)c1ccc(F)c(S(=O)(=O)N2CCOCC2)c1	-	-	?	-	-	-
Cc1cc2oc3cc(NCCC4CCCN4C)ccc3c(=O)c2cc1C (configuration not stated)	-85	-	5.8µM	.	-	8.2µM
CC(C)COc1ccc(C(=O)N(Cc2ccc(N(C)C)cc2)Cc2ccco2)cc1	.	.	15µM	-	.	18µM
OCC1OC(n2cnc3c(=S)nc[nH]c32)C(O)C1O (configuration not stated)	.	.	?	-	.	10µM!
C=CCn1c(SCC(=O)NCC(=O)OCC)nnc1-c1cccc(OC)c1	-	-	-	-	-	-
O=C(O)c1ccc2c(c1)CC(c1ccccc1)OC2=O (configuration not stated)	-	-	-	-	-	-
O=C(CSC1=NCCS1)NC(c1ccccc1)c1ccccc1	-72.5	-	16.4µM	-	-	?
CCOc1ccc(CCNC(=O)CSCc2nc(-c3cccc(C)c3)oc2C)cc1OCC	.	.	13µM	-	.	?
Cc1ccc2ncc(C(=O)N3CCN(c4ccccc4F)CC3)c(=O)n2c1	.	.	-	-	.	-
COc1ccccc1CNc1nc(NCc2ccccc2OC)c2sccc2n1	-52	-	15µM	.	-	12µM
CCOC(=O)C1CN(S(=O)(=O)c2ccc(C)cc2)c2cc(S(=O)(=O)CC)ccc2O1 (configuration not stated)	-	-	-	-	-	-
SMILES	IL-1B inflam inh	CtBP-E1A inh	TDP1 cell noCPT	TDP1 block	Six1-Eya2 inh	TDP1 cell CPT
c1ccc(-c2oc3ncnc(NCCN4CCOCC4)c3c2-c2ccccc2)cc1	-82	-	?	-	-	?
COc1cc(C(=O)N2CCN(C(=O)c3ccccc3)CC2)cc(OC)c1OC	-	-	-	-	-	-
COc1ccc(-c2csc(C(C)(O)c3ccccc3)n2)cc1OC (configuration not stated)	-	-	?	.	-	?
CC(C)c1ccc(S(=O)(=O)NCc2ccc3c(c2)OCO3)cc1	-	-	-	.	-	-
CC(C)(C)c1ccc(C(O)CCCN2CCC(C(O)(c3ccccc3)c3ccccc3)CC2)cc1 (configuration not stated)	-	-	4.6µM	-	-	5.8µM
COc1cc(OC)c(/C=N/NC(=O)c2ccc(NC(C)=O)cc2)cc1Br	-	-	-	-	-	-
O=C1c2cccc3c(N4CCOCC4)c([N+](=O)[O-])cc(c23)C(=O)N1c1cccc2ccccc12	-	-	18µM	-	-	12µM
O=[N+]([O-])c1ccc(N=NNc2ccccc2)cc1	-	-	-	-	-	?
CC(C)Cc1ccc(C(C)C(N)=Nc2ccc(O)cc2)cc1 (configuration not stated)	.	-	16.4µM	.	-	25.9µM
COc1cc2c(cc1OC)-c1cc(OCc3ccccc3Cl)nc(=O)n1CC2	-	-	?	-	-	?
CN(C)CCCNC(=O)c1ccc(-c2cc(O)c3ncccc3c2)cc1	.	.	.	-	.	.
c1csc(-c2csc3nc(CN4CCOCC4)nc(NCc4ccc5c(c4)OCO5)c23)c1	-	-	?	-	-	23µM
CCCc1n(CC(O)COC2CCCCC2)c2ccccc2[n+]1C (configuration not stated)	-	-	3.7µM	-	-	7.3µM
Cc1ccc(NC(=O)c2ccc(NC(=O)CCS(=O)(=O)c3cccs3)cc2)cc1F	.	.	?	-	.	-
O=C(c1cccc2ccccc12)N1CCCCC1	-	-	-	-	-	-
COc1ccccc1NC(=O)CN1CCC(c2nc3ccccc3[nH]2)CC1	-	-	15µM	-	-	?
Cc1cc(C)c(C#N)c(SCC(=O)c2cccs2)n1	-98	-	?	50µM	-	-
COc1ccc(/C=N\NC(=O)c2cc(O)c(O)c(O)c2)cc1COc1ccc(C(=O)OCC(C)C)cc1	-	.	21µM	.	-	?
COc1ccc(NC(=S)NN2CCOCC2)cc1OC	-	-	-	-	-	-
S=C(NCCc1ccccn1)Nc1ccc(Cl)c(Cl)c1	-	-	?	-	-	?
CCN1C(=O)C(CC(=O)Nc2ccc(OC)cc2)N(CCN2CCOCC2)C1=S (configuration not stated)	-	-	-	-	-	-
CC(C)(C)NC(=O)COC(=O)c1c2c(nc3ccccc13)CCC2	-	-	9.2µM	.	-	?
COc1cc(/C=N/NC(=O)c2sc3ccccc3c2Cl)ccc1OC(=O)c1ccc([N+](=O)[O-])cc1	-	-	?	-	-	?
Fc1ccccc1CSc1nnc(Cn2cnc3ccccc32)n1-c1ccccc1	-	-	-	-	-	-
CCOCCN1CCN(c2c(CC)c(C)nc3cc(-c4cc(OC)cc(OC)c4)nn23)CC1	?	-	15µM	-	-	21µM

Screening results: PubChem, National Center for Advancing Translational Sciences (NCATS)
